Measured values reported in PubChem BioAssay (NCATS).
Inconclusive results are not listed. The source made the active and inactive calls. Unless noted, calls come from the whole dose curve; as a rule, active = well fitted curve in either direction with a large enough effect (not every such curve was filed as active); inconclusive = small, poorly fitted or top-dose-only effect, or another doubt; inactive = flat fitted curve, though single readings scatter.

Legend:
[1] = biological target: Lysosomal acid glucosylceramidase (Homo sapiens) (UniProt P04062); experiment: Glucocerebrosidase-p2 (AID 348; in the data active = potency below about 10 µM; note: potency is the fitted concentration of half-maximal effect); conditions: purified GBA, blue fluorogenic substrate, 40 min
How it was run: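 Normal human glucocerebrosidase (0.2 nM) with blue fluorogenic substrate (80 uM final) in citrate/phosphate pH 5.9 with 10mM sodium taurocholate, 0.01% tween-20; 40 min RT, NaOH/glycine stop; fluorescence Ex 365/Em 440; AC50 from a titration from 0.6 nM upwards.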

[2] = AP1 Signaling Pathway (AID 357); conditions: ME-180 AP-1-bla reporter, EGF-induced, beta-lactamase ratio, 5 h; at 7.69 µM (top of the series) unless noted;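 note: ME-180 reporter cells stimulated with EGF at its EC50 level; % is set by controls: 0 for no effect and ±100 for the full control effect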
How it was run: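 First, ME-180 AP-1-bla cells were cultured overnight at 37 °C in low-serum Opti-MEM. Next, titrated compounds with EC50 EGF were incubated 5 hours. Finally, CCF4 was added for 2.5 hours and the 460/530 nm ratio recorded.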

[3] = biological target: Cytochrome P450 1A2 (Homo sapiens) (UniProt P05177); experiment: p450-cyp1a2 (AID 410; calls by dose curve; note: potency is the fitted concentration of half-maximal effect;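 for activity change, negative = inhibition: -100% = full effect of reference inhibitor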); conditions: recombinant CYP1A2, luciferin-ME demethylation, luminescence; series mostly up to 11.4 µM
How it was run: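 Read-out is luminescence from luciferin produced by CYP1A2 demethylation of Luciferin-ME (100uM, at Km). Detection reagent stopped the 60 min NADPH-dependent reaction; signals were normalized to 57 uM furafylline.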

[4] = NFAT Signaling Pathway (AID 444); conditions: Jurkat NFAT-bla M1, carbachol, beta-lactamase ratio, 5 h; at 7.69 µM (top of the series) unless noted;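 note: carbachol stimulus at about its EC50 of 1 µM final; % is set by controls: 0 for no effect and ±100 for the full control effect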
How it was run: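 Read-out: CCF4 FRET ratio (460 nm/530 nm) after 1 h RT dye loading, used for %activity and AC50 from titration series. Cells: Jurkat NFAT-β-lactamase/M1 line, treated with compound plus 1 uM carbachol for 5 h, 37 °C.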

[5] = Stat Signaling Pathway (AID 446); conditions: ME-180 SIE beta-lactamase reporter, IL-6 stimulated, 5 h; at 7.69 µM (top of the series) unless noted;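 note: ME-180 cervical cancer cells given 40 pM IL-6 alongside compound; SIE-controlled beta-lactamase reporter measured as 460/530 nm FRET emission ratio; % is set by controls: 0 for no effect and ±100 for the full control effect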
How it was run: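 Compound effects on IL-6-induced STAT reporter activity were measured in ME-180 cells. After overnight culture, cells were co-treated with 40 pM IL-6 for 5 hrs before beta-lactamase substrate loading at room temperature.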

[6] = biological target: Glucocorticoid receptor (Homo sapiens) (UniProt P04150); experiment: GR-GFP Redistribution (AID 450;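 active = compounds whose dose series gives a full or clear partial fitted curve of increased nuclear translocation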; note: potency is the fitted concentration of half-maximal effect); conditions: U2OS GR-GFP nuclear translocation, laser cytometry, 2 h
[7] = biological target: Glucocorticoid receptor (Homo sapiens) (UniProt P04150); experiment: GR-EFC Redistribution (AID 451; calls by dose curve; note: potency is the fitted concentration of half-maximal effect); conditions: CHO-K1 GR-EFC translocation, beta-gal luminescence, 2 h
How it was run: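 Translocation of GR-ED fusion to nuclear EA restores b-gal, read by luminescence after 1 h room-temperature detection. Engineered CHO-K1 biosensor cells, 1,000/well, exposed 2 h at 37 C to titrations up to 46 uM final.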

[8] = biological target: Mitogen-activated protein kinase 10 (Mus musculus) (UniProt Q61831); experiment: JNK3 AlphaScreen Assay (AID 530); conditions: JNK3 lysate, c-Jun phosphorylation; series mostly up to 11.4 µM;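 note: kinase came from lysate of stimulated human HepG2 cells; signal reports phosphorylation of biotinylated GST-cJun 1-79 at Ser73 with 10 µM ATP; % is set by controls: 0 for no effect and ±100 for the full control effect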
How it was run: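 Kinase buffer: 20 mM Tris-HCl pH 7.6, 10 mM MgCl2, 1 mM DTT, 0.1 mM Na3VO4, 0.01% Tween-20; ATP 10 uM. Substrate biotin-GST-cJun(1-79), enzyme from activated HepG2 lysates. Detection by Ser73 phospho-antibody AlphaScreen.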

[9] = biological target: 3',5'-cyclic-AMP phosphodiesterase 4B (Homo sapiens) (UniProt Q07343); experiment: qHTS Assay for Inhibitors of PDE-IV (AID 607; active = well fitted activation curve with a large enough effect in the main read-out, with a control signal flat, not every such curve was filed as active; note: % of control where 0% means no effect); conditions: HEK293 ACTOne CNG channel cells, membrane potential fluorescence; series mostly up to 22.9 µM
How it was run: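 ACTOne HEK293 cells carry a modified cAMP-gated CNG channel and express endogenous PDE4; plated 1000 cells/well, compounds up to 22.9 uM final. Membrane-potential dye fluorescence (ex 535/em 590) was read; parental cells received 10 uM forskolin + 100 uM RO 20-1724.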

[10] = biological target: Cytochrome P450 2C19 (Homo sapiens) (UniProt P33261); experiment: qHTS Assay for Inhibitors and Substrates of Cytochrome P450 2C19 (AID 899; active = well fitted inhibition curve with a large enough effect; note: nearly all actives have a fitted effect of over 60% in size; note: potency is the fitted concentration of half-maximal effect); conditions: recombinant CYP2C19, luciferin-H EGE luminescence; series mostly up to 11.4 µM
How it was run: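 Reactions contain 5nM enzyme, 10uM Luciferin-H EGE (KM) and 50mM KPO4; compound preincubates 10 min at 37C, NADPH regeneration starts turnover for 60 min. Luminescence after detection reagent gives activity.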

[11] = qHTS Assay for Identification of Small Molecule Agonists for Hypoxia Response Element Signaling Pathway (AID 914; active = well fitted activation curve with a large enough effect in the signal ratio, with a control signal flat, not every such curve was filed as active; the % refers to the signal ratio; note: % of control where 0% means no effect); conditions: ME-180 (cervical carcinoma) HRE-bla reporter, beta-lactamase ratio, CoCl2, 17 h; activation: hits give high values
How it was run: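 Read-out: CCF4 FRET ratio of 460nm to 530nm emission (excitation 405nm) after 2.5 hours at room temperature, taken from HRE-bla ME-180 cells that had been exposed to compound and EC50 CoCl2 for 17 hours.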

Chain of 3',5'-cyclic-AMP phosphodiesterase 4B (Homo sapiens) (Q07343 whole entry, looked up): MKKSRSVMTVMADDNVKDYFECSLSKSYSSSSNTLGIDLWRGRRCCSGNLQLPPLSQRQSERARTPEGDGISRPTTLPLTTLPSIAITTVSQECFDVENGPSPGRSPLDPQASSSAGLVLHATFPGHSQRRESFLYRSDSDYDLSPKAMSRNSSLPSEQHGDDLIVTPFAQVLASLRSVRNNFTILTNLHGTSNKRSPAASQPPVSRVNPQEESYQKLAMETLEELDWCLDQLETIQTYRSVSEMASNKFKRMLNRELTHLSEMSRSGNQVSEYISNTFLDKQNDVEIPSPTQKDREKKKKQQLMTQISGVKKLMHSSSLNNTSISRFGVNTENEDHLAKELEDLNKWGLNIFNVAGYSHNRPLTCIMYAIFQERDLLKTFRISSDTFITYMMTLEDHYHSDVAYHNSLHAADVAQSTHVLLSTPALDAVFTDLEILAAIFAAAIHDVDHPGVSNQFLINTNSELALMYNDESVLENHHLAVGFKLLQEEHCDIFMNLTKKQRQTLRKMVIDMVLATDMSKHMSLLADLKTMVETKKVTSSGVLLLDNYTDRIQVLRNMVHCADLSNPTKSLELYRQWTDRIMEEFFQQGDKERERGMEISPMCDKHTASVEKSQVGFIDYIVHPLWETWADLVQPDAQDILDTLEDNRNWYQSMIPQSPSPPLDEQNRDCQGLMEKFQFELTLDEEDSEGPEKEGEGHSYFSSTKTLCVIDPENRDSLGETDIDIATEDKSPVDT
Chain of Cytochrome P450 2C19 (Homo sapiens) (P33261 whole entry, looked up): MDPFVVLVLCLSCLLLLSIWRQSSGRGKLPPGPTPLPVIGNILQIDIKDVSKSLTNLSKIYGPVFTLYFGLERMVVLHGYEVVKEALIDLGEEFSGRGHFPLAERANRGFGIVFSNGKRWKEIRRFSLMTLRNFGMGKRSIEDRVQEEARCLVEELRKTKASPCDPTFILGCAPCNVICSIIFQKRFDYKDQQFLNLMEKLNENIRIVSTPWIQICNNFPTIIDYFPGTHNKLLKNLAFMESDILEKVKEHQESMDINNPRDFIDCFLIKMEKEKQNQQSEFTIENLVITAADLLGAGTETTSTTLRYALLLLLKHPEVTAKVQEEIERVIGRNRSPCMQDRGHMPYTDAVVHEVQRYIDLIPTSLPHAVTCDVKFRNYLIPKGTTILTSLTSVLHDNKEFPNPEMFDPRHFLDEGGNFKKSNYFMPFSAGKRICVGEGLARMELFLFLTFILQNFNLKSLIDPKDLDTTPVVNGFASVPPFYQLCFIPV
Chain of Glucocorticoid receptor (Homo sapiens) (P04150 whole entry, looked up, the tested form may be a part): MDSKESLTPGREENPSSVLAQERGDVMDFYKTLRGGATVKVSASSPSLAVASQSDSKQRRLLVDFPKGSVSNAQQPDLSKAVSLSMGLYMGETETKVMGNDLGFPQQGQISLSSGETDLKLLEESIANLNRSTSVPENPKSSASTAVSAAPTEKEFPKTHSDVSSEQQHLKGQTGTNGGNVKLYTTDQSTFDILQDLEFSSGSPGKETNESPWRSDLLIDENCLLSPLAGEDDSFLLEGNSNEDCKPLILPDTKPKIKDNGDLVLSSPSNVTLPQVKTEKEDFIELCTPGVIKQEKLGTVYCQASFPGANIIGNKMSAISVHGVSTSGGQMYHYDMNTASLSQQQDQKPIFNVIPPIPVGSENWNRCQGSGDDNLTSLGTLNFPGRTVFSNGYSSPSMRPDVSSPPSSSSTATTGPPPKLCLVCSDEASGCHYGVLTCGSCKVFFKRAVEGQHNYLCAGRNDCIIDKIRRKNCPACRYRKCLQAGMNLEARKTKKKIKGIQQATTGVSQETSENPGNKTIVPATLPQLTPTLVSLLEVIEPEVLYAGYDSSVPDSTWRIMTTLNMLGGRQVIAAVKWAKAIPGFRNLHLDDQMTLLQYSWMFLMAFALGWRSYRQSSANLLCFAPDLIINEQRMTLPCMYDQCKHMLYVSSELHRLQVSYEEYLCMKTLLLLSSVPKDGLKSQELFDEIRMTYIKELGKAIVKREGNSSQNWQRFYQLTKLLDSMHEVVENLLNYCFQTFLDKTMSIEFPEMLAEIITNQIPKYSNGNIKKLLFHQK
Chain of Lysosomal acid glucosylceramidase (Homo sapiens) (P04062 whole entry, looked up): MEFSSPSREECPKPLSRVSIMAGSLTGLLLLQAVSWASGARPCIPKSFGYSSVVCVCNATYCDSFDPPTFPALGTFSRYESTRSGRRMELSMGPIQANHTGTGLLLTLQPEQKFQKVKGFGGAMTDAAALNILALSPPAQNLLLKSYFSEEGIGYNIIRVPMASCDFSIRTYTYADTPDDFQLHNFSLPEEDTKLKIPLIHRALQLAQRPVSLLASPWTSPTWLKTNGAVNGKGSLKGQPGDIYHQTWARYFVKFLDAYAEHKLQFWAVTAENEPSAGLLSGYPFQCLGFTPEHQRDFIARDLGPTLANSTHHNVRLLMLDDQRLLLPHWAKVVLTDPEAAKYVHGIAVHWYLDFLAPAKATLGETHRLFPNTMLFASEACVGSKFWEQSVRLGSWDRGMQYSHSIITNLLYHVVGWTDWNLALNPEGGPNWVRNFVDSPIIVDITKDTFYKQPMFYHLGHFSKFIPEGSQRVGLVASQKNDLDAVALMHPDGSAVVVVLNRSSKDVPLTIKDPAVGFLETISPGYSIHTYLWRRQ
Chain of Cytochrome P450 1A2 (Homo sapiens) (P05177 whole entry, looked up): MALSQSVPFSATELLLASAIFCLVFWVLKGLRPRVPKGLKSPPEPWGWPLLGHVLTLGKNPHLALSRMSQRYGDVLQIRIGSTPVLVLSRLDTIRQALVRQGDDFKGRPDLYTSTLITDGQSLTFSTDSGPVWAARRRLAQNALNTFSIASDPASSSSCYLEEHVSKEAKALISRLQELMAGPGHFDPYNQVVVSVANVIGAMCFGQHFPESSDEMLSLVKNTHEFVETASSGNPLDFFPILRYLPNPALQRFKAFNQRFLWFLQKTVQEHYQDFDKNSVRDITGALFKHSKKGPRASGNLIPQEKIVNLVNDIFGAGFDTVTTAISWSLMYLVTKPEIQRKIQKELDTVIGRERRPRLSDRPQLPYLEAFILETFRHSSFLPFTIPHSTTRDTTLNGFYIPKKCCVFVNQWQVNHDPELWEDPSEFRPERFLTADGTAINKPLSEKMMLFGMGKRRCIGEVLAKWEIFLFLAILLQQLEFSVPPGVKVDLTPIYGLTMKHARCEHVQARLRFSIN

OC[C@@H]1O[C@@H](O)[C@H](N=Cc2ccc3c(c2)OCO3)[C@@H](O)[C@@H]1O
inactive: Potency [1] > 11.4 µM | activity change, negative = inhibition [2] 5.99% | activity change, negative = inhibition [3] -24.4% [at 2.29 µM] | activity change, negative = inhibition [4] 3.26% | activity, negative = inhibition [5] 2.95% | Potency [6] > 46 µM | Potency [7] > 9.22 µM | Potency [8] | Potency [9] | Potency [10]

O=C(N[C@@]1(C(=O)O)C[C@@H]1c1ccccc1)c1ccccc1
inactive: Potency [1] > 11.4 µM | activity change, negative = inhibition [2] 7.86% | Potency [3] | activity change, negative = inhibition [4] 18.8% | activity, negative = inhibition [5] 10.3% | Potency [6] > 46 µM | Potency [7] > 9.22 µM | Potency [8] | Potency [9] | Potency [10]

COc1ccc2nc(NCN3C(=O)c4ccccc4C3=O)sc2c1
inactive: Potency [1] > 11.4 µM | activity change, negative = inhibition [2] 2.48% | activity change, negative = inhibition [4] -16% | activity, negative = inhibition [5] 10.9% | Potency [6] > 46 µM | Potency [7] > 9.22 µM | Potency [8] | Potency [9]
active: Potency [3] 3.98 µM | Potency [10] 2.51 µM

O[C@@H]1[C@@H](OCc2ccccc2)OC[C@H](O)[C@@H]1O
inactive: Potency [1] > 11.4 µM | activity change, negative = inhibition [2] 17.3% | Potency [3] | activity change, negative = inhibition [4] -8.65% | activity, negative = inhibition [5] 4.2% | Potency [6] > 46 µM | Potency [7] > 9.22 µM | Potency [8] | Potency [9] | Potency [10]

Cn1c([N+](=O)[O-])cnc1CN1CCN(CCO)CC1
inactive: Potency [1] > 11.4 µM | activity change, negative = inhibition [2] 11% | activity change, negative = inhibition [3] 9.2% [at 2.29 µM] | activity change, negative = inhibition [4] 2.86% | activity, negative = inhibition [5] 10.3% | Potency [6] > 46 µM | Potency [7] > 9.22 µM | Potency [8] | Potency [9] | Potency [10]

O=c1[nH]c(=S)c2[nH]c(=O)n(-c3ccccc3)c2[nH]1
inactive: Potency [1] > 11.4 µM | activity change, negative = inhibition [2] 12.1% | Potency [3] | activity change, negative = inhibition [4] 15.1% | activity, negative = inhibition [5] 8.32% | Potency [6] > 46 µM | Potency [7] > 9.22 µM | Potency [8] | Potency [9] | Potency [10]

CC(C)CNc1nc(N)[nH]c(=O)c1NC=O
inactive: Potency [1] > 11.4 µM | activity change, negative = inhibition [2] 9% | Potency [3] | activity change, negative = inhibition [4] -1.94% | activity, negative = inhibition [5] 7.03% | Potency [6] > 46 µM | Potency [7] > 9.22 µM | Potency [8] | Potency [9] | Potency [10]

CN1CCc2nc(N)nc(-c3nc(N)nc4c3CN(C)CC4)c2C1
inactive: Potency [1] > 11.4 µM | activity change, negative = inhibition [2] 1.73% | activity change, negative = inhibition [3] -3.9% [at 2.29 µM] | activity change, negative = inhibition [4] 7.63% | activity, negative = inhibition [5] 4.69% | Potency [6] > 46 µM | Potency [7] > 9.22 µM | Potency [8] | Potency [9] | Potency [10]

Cn1c(=O)c2c(nc(Cc3ccccc3)n2CC(=O)O)n(C)c1=O
inactive: Potency [1] > 11.4 µM | activity change, negative = inhibition [2] 6.03% | activity change, negative = inhibition [3] -13.2% [at 2.29 µM] | activity change, negative = inhibition [4] 0.0397% | activity, negative = inhibition [5] 10.4% | Potency [6] > 46 µM | Potency [7] > 9.22 µM | Potency [8] | Potency [9] | Potency [10]

N=C(N)SCCCN
inactive: Potency [1] > 11.4 µM | activity change, negative = inhibition [2] 2.32% | activity change, negative = inhibition [4] 3.8% | activity, negative = inhibition [5] 5.52% | Potency [6] > 46 µM | Potency [7] > 9.22 µM | Potency [8] | Potency [9] | Potency [10]
active: Potency [3] 6.31 µM

N=C(c1ccc2ccccc2c1)c1ccccc1Cc1ccccc1
inactive: Potency [1] > 11.4 µM | activity change, negative = inhibition [2] 0.881% | activity change, negative = inhibition [4] -18% | activity, negative = inhibition [5] -1.68% | Potency [6] > 46 µM | Potency [7] > 9.22 µM | Potency [8] | Potency [9]
active: Potency [3] 0.501 µM | Potency [10] 3.98 µM

Nc1ccn([C@H]2O[C@@H](COP(=O)(O)O)[C@@H](O)[C@H]2O)c(=O)n1
inactive: Potency [1] > 11.4 µM | activity change, negative = inhibition [2] 5.49% | Potency [3] | activity change, negative = inhibition [4] 12.4% | activity, negative = inhibition [5] 4.03% | Potency [6] > 46 µM | Potency [7] > 9.22 µM | Potency [8] | Potency [9] | Potency [10]

CC(C)(Oc1ccc(-c2cccc3ccccc23)cc1)C(=O)O
inactive: Potency [1] > 11.4 µM | activity change, negative = inhibition [2] 2.76% | Potency [3] | activity change, negative = inhibition [4] -8.87% | activity, negative = inhibition [5] 1.48% | Potency [6] > 46 µM | Potency [7] > 9.22 µM | Potency [8] | Potency [9] | Potency [10] | activation [11] -19.2%

O=C(O)C1CC2(C1)CC(C(=O)O)C2 (stereo unspecified)
inactive: Potency [1] > 11.4 µM | activity change, negative = inhibition [2] 1.62% | activity change, negative = inhibition [3] -6.3% [at 2.29 µM] | activity change, negative = inhibition [4] 10.7% | activity, negative = inhibition [5] 12.7% | Potency [6] > 46 µM | Potency [7] > 9.22 µM | Potency [8] | Potency [9] | Potency [10]
